Results: PubChem BioAssay (EPA / NIEHS)
Calls of active or inactive are those of the source. The calls were made as follows: active = hit-call score of the fitted dose curve at least 0.9, where 1 is the maximum; inactive = score below 0.9.

Read-out: growth arrest and DNA damage 45 (GADD45A), GADD45A (gene 1647)
Test: LTEA_HepaRG_GADD45A: Life Technologies and Expression Analysis (LTEA) Assay for growth arrest and DNA damage 45 (GADD45A) using HepaRG (AID 2283458)
Settings: mRNA level, 48 h; actives raise or lower the signal
Protocol: LTEA_HepaRG is a cell based, multiplexed-readout assay that uses HepaRG, a human liver cell line, with measurements taken at 48 hours after chemical dosing on a 96-well plate.LTEA_HepaRG_GADD45A is one of 102 assay component(s) measured in the LTEA HepaRG cell culture assay. It is a marker of Oxidative Stress.Data from the assay component LTEA_HepaRG_GADD45A was analyzed into 1 endpoint. This assay endpoint, LTEA_HepaRG_GADD45A, was analyzed with bidirectional fitting relative to DMSO as the negative control and baseline of activity. Using a type of inducible reporter, measures of mRNA induction for gain or loss-of-signal activity can be used to understand regulation of transcription factor activity. To generalize the intended target to other relatable targets, this assay endpoint is annotated to the cell cycle intended target family, where the subfamily is Oxidative Stress.
A total of 1060 chemcials from the ToxCast library were tested in eight-point concentration-response experiments. Cell culture and cytotoxicity assays were conducted at Thermo Fisher Scientific's Custom Services facility (Madison, WI). A single lot of human HepaRG cells (Thermo Fisher Scientific, Frederick, MD) was used for the cell culture experiments. 96-well format collagen type I coated plates of human HepaRG cells were prepared using established methods. Briefly, cryopreserved HepaRG cells were thawed, plated at a density of approximately 100,000 cells/well in HepaRG Thaw, Plate, and General Purpose media (HPRG770, Thermo Fisher Scientific), and incubated for 48 hours. 0.5% DMSO was selected as vehicle control to balance the requisite need of DMSO in HepaRG cultures to maintain differentiation (for example, baseline metabolism, proportions of hepatocytes vs. cholangiocytes), while enabling further hepatic receptor pathway activation (for example, PXR and CAR) in response to chemical exposure. 48 hours after plating, the culture medium was replaced with HepaRG Serum-Free Incudtion Media. Cells were exposed to each test chemical in duplicate and maintained in CO2 incubators for another 48 hours. Chemical plates were thawed to room temperature and 200x concentrations of treatment groups were prepared. 8-point conentration-reponse curves were made with the highest exposure at 100 uM, followed by half-log dilutions, all in 0.5% DMSO. Each test plate contained variouse controls, induction positive controls (1mM phenobarbital), cytotoxicity positive controls ([…] aflatoxin B1), vehicle controls (0.5% DMSO), and total lysis controls (0.5% DMSO). Cell morphology images were taken using an Essen IncuCyte FLR automated microscope, with six 96-well plates imaged in about 24 minutes. Images were captured and exported and JPEG files. Spent culture media was transfered to black-well plates for the LDH assay, and remaining media was sorted at -80 C for later use. Cells were treated with RLT buffer and frozen until shipped for gene expression analysis. Total RNA was isolated from the cell suspension in 75 uL of Buffer RLT (Qiagen, Germantown, MD 20874) by Quintiles/Expression Analysis (Durham, NC) using a custom isolation procedure. Total RNA from each plate well was transferred to a preamplification plate. Fluidigm's 96.96 Dynamic ArrayTM (Fluidigm, Amsterdam, the Netherlands) technology was used for gene expression analyses by quantitative reverse transcription polymerase chain reaction (qRT-PCR, performed by Quintiles/Expression Analysis, Durham, NC)89. Standard TaqManTM Assays (Applied Biosystems/ThermoFisher Scientific, Foster City, CA) were used to assess the expression of 93 genes selected based on their selectivity and sensitivity to important hepatic receptors known to be modulated by environmental chemicals; importance in human hepatocyte functionality; and hepatotoxicity. […]

Row | SMILES | outcome | AC50
1 | c1cc2c3c(cccc3c1)CC2 | inactive | 
2 | O=[N+]([O-])c1ccccc1 | inactive | 
3 | CCC1(c2ccccc2)C(=O)N=C(O)NC1=O (stereo not given) | inactive | 
4 | ClC(Cl)(Cl)c1ccccc1 | inactive | 
5 | Nc1ccc(Cl)cc1 | inactive | 
6 | CC(Cl)(Cl)C(=O)O | inactive | 
7 | CCCCN(CCCC)SN(C)C(=O)Oc1cccc2c1OC(C)(C)C2 | inactive | 
8 | CC(C)(C)c1ccc(O)cc1 | inactive | 
9 | [N-]=[N+]=[N-] |  | 88.1 µM (active)
10 | CC(Cc1ccc(OCC(=O)O)cc1)NCC(O)c1csc(C(F)(F)F)n1 (stereo not given) | inactive | 
11 | Cc1ccc([N+](=O)[O-])cc1C | inactive | 
12 | c1nc[nH]n1 | inactive | 
13 | Nc1cc2c3c(c1)C(c1ccccc1)=N[C@@H](NC(=O)c1cccnc1)C(=O)N3CC2 | inactive | 
14 | CCCCc1ccccc1 | inactive | 
15 | CCOP(=S)(OCC)SCSCC | inactive | 
16 | c1ccc(OP(Oc2ccccc2)Oc2ccccc2)cc1 | inactive | 
17 | CCCCN(CCCC)N=O | inactive | 
18 | Cc1cccc(N)c1 | inactive | 
19 | CCNc1nc(Cl)nc(NC(C)(C)C)n1 | inactive | 
20 | CCCCCCCc1ccc(O)cc1 | inactive | 

Row | SMILES | outcome | AC50
21 | ClC(Cl)c1ccccc1 | inactive | 
22 | O=C(O)C1C(C(=O)O)C2(Cl)C(Cl)=C(Cl)C1(Cl)C2(Cl)Cl (stereo not given) | inactive | 
23 | O=P(Oc1ccccc1)(Oc1ccccc1)Oc1ccccc1 | inactive | 
24 | CCOC(=O)c1ccccc1C(=O)OCC | inactive | 
25 | CCN(CC)c1ccccc1 | inactive | 
26 | CSC(C)(C)C=NO | inactive | 
27 | CN(C)C(=O)Cl | inactive | 
28 | COCCOCCO | inactive | 
29 | Cc1ccc(O)cc1C | inactive | 
30 | O=P1(N(CCCl)CCCl)NCCCO1 (stereo not given) | inactive | 
31 | Nc1ccc2ccccc2c1 | inactive | 
32 | O=C(O)C(Cl)Cl | inactive | 
33 | CC(C)(C)OOC(C)(C)C | inactive | 
34 | CCC(C)(C)c1ccc(O)cc1 | inactive | 
35 | c1ccc2c(c1)Nc1ccccc1S2 | inactive | 
36 | CCOc1ccc(C(C)(C)COCc2cccc(Oc3ccccc3)c2)cc1 | inactive | 
37 | CCOP(=S)(Oc1ccc([N+](=O)[O-])cc1)c1ccccc1 (stereo not given) | inactive | 
38 | O=[N+]([O-])c1ccc(Cl)c(Cl)c1 | inactive | 
39 | Cc1ccc(N)cc1N | inactive | 
40 | ClC1=C(Cl)C2(Cl)C3C(Cl)C(Cl)CC3C1(Cl)C2(Cl)Cl (stereo not given) | inactive | 
